Data as given in the supplement of paper PMC6555819.

Key:
Experiment in all cases: PBM binding z-score (relative to random genomic background probes); higher = stronger binding; sequences stand for … in GC…GCGATTGACAGCGTAGAATGAAGG
[1] = system: FXR:RXRa (NR concentration 270 nM, RXRa partner concentration 90 nM)
In short: (§1)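 Regression normalization was applied to scanned fluorescence from custom Agilent 4×180K protein-binding microarrays. Before scanning, arrays were incubated 1 h with ligand-free nuclear receptor dimers, and binding was detected with antibodies against each partner (one per run). Binding z-scores use the random background probes as reference.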

[2] = system: LXRa:RXRa (NR concentration 270 nM, RXRa partner concentration 90 nM)
In short: as §1

[3] = system: LXRa homodimer (NR concentration 270 nM)
In short: as §1

[4] = system: LXRb:RXRa (NR concentration 270 nM, RXRa partner concentration 90 nM)
In short: as §1

[5] = system: LXRb homodimer (NR concentration 270 nM)
In short: as §1

[6] = system: PPARa:RXRa (NR concentration 270 nM, RXRa partner concentration 90 nM)
In short: as §1

[7] = system: PPARg:RXRa (NR concentration 180 nM, RXRa partner concentration 90 nM)
In short: as §1

[8] = system: PPARg:RXRa 270nM:90nM, anti-RXR (NR concentration 270 nM, RXRa partner concentration 90 nM)
In short: as §1

[9] = system: PPARg:RXRa 30nM:10nM, anti-RXR (NR concentration 30 nM, RXRa partner concentration 10 nM)
In short: as §1

[10] = system: PPARg:RXRa 90nM:30nM, anti-RXR (NR concentration 90 nM, RXRa partner concentration 30 nM)
In short: as §1

Sequence | PBM binding z-score [1] | PBM binding z-score [2] | PBM binding z-score [3] | PBM binding z-score [4] | PBM binding z-score [5] | PBM binding z-score [6] | PBM binding z-score [7] | PBM binding z-score [8] | PBM binding z-score [9] | PBM binding z-score [10]
TGAATGAGGTTATAACATCAGGGAACGTTGCAAA | 1.52 | 1.46 | -0.281 | 1.2 | -0.639 | 2.52 | 1.12 | 1.54 | 0.946 | 1.41
CCTCGGAGGACAACGGGAGGTCAGAGCTGCCAGA | 1.17 | 2.32 | 1.9 | 1.52 | -0.594 | 2.1 | 0.336 | 0.563 | -0.741 | -0.147
TAGCCTAGGTCATTGGGACAGTATAGTACGCATC | 4.69 | 3.35 | 0.922 | 2.45 | 0.648 | 3.84 | 3.81 | 3.69 | 1.27 | 2.57
CCGACTGGGGCATCAGGTTACCATAAGCCAGCCC | -0.188 | 0.277 | -0.351 | -0.136 | -1.31 | 0.743 | 1.33 | 1.59 | -0.0759 | 1.03
CCTGCTAGGTCAATGATCAGCTAAAGCAGCTCGC | 2.71 | 1.96 | -0.345 | 1.3 | -0.139 | 2.62 | 1.98 | 2.46 | 0.000172 | 1.24
GGAACGAGGGCATTCGAGTTGCTAGCATGGCGAT | 0.791 | 0.5 | -0.577 | -0.157 | -0.675 | 0.953 | 0.443 | 0.479 | -0.435 | -0.173
TCGAGTAGGTTACCAATGGGACATTCAGCTTTCT | 0.203 | 1.04 | -0.603 | 0.366 | -0.806 | 0.841 | 0.563 | 1.2 | 1.11 | 1.08
ACTAGTTGGTCAGCTGAGGTCACACATAATTCGG | 3.42 | 3.14 | 2.03 | 3.37 | 1.17 | 3.6 | 1.8 | 2.34 | 0.875 | 1.62
ACAGACAGGTGATGAAGGTATCTCAGGCTATCAT | -0.127 | -0.162 | -0.557 | -0.354 | -0.55 | -0.193 | 0.506 | -0.135 | -0.034 | -0.24
CCTACTGGGCCATCAGGTCGTTGATATCAACGTT | -0.00658 | -0.372 | -0.231 | -0.0218 | -0.541 | 0.992 | 1.22 | 2.22 | 0.274 | 1.41
AGAACGAGGGTACGCTGAGTTGATAGCAGAGTAG | -0.315 | -0.553 | -0.621 | -0.739 | -0.968 | -0.00229 | 0.661 | -0.197 | -0.127 | -0.289
TCTTGTAGATCAGCAGGTTGAGAAAGCTGGCCAA | 0.242 | 0.0309 | -0.346 | -0.0211 | -0.546 | 0.457 | -0.781 | 1.1 | 2.58 | 1.75
CATACTAGGTCACGAAAGGTCAAAGTCGAATGAC | 7.5 | 8.25 | 8.77 | 7.29 | 3.6 | 6.39 | 9.53 | 7.93 | 6.31 | 8.01
GCGACTGGGGCATCAGCAGGTTGCCATAACTTAA | -0.664 | -0.697 | -0.615 | -0.443 | -1.37 | 0.348 | 0.434 | 0.229 | -0.762 | -0.301
CGAACTAGGTCATCCAGGAGAGTGAATACATTGA | 3.98 | 2.66 | 0.805 | 1.98 | -0.132 | 4.89 | 7.72 | 6.23 | 3.86 | 5.76
ATCGAAAGGTCGTGAGATGAGTATACAGAAAGGC | 4.78 | 3.98 | 0.0145 | 3 | 0.525 | 5.17 | 3.63 | 3.8 | 1.53 | 2.49
CCTACTGGGCCATTCAGAGTTCATTGATCATATG | 0.991 | 2.71 | 6.11 | 1.86 | -0.389 | 2.28 | 1.04 | 1.61 | 0.0346 | 0.782
ATCGAAAGGTCGACGAGGTGGGTATACACCGTTT | 3.58 | 3.27 | 0.14 | 2.55 | 0.209 | 4.1 | 2.2 | 2.89 | 0.706 | 1.6
ACTAGCGGGCCAAGGGTCACTCAAGATTAGTCCG | 1.99 | 2.61 | 0.192 | 2.86 | -0.58 | 4.26 | 7.39 | 7.39 | 6.2 | 8.29
TCTTGTAGATCCAAGGTTAAGAAAGCCGAAGCCT | 0.319 | 0.55 | -0.254 | 0.993 | -0.378 | 1.65 | 1.15 | 3.41 | 3.23 | 3.55
CGAGCTAGGTCAGAACAGGACAGTGAAGGATGAT | 1.62 | 0.749 | -0.308 | -0.00924 | -0.647 | 1.11 | 1.11 | 0.596 | -0.277 | 0.0129
AGAATGAGGTTACCAACGATCAGGGAAACGCTTG | 1.58 | 5.96 | -0.334 | 2.43 | -0.375 | 3.66 | 2.78 | 2.43 | 0.844 | 1.7
